PubChem BioAssay
Calls of active or inactive are those of the source.

Key:
Albumin (Bos taurus) = Albumin (Bos taurus) (UniProt P02769); assay: compounds binding labelled BSA control protein – biochemical, small-molecule microarray, Alexa647 label, 635/667 nm fluorescence, artefact control for SMM control protein annotation, profiling panel (AID 1118); conditions: BSA-A647 binding, fluorescence 635 nm, higher = more signal;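 further: score merges 667 nm emission intensity and signal-to-noise per printed compound spot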
Albumin (Bos taurus), sequence (P02769 whole entry, looked up): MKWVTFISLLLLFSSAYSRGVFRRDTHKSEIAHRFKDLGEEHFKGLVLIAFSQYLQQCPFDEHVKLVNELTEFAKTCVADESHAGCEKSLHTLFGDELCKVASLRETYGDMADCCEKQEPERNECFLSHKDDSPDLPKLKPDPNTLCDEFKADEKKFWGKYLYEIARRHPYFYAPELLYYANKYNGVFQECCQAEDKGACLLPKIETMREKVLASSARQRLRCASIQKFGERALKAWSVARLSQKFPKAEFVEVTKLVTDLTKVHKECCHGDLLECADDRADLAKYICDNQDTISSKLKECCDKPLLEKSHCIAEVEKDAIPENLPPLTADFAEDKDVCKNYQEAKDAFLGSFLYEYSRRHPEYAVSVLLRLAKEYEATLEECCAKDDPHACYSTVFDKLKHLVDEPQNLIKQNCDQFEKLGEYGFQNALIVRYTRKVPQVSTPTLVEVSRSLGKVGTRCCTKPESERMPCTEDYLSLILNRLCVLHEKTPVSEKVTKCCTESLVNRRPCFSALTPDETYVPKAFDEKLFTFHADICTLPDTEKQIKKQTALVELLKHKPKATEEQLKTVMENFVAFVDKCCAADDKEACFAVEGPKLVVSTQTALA

[1] = probe aXIP binding to arrayed compounds – biochemical, NeuroSMM set, 635/667 nm fluorescence, primary screen (AID 1119); conditions: small-molecule microarray, higher = more signal, called active from +8 up or from −8 down;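 further: probe is the protein aXip251-270 applied at 1 µg/mL to compound-printed slides; binding of probe to printed compounds measured as 667 nm fluorescence plus signal to noise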
[2] = probe aNOTCH3 binding on compound microarray – biochemical, small-molecule microarray, 635/667 nm fluorescence, primary screen (AID 1120); conditions: higher = more signal;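 further: probe is a biotin-tagged antibody raised against NOTCH3 rather than NOTCH3 protein; score merges spot fluorescence near 667 nm with spot signal to noise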
[3] = probe aNOTCH2 binding on compound microarray – biochemical, small-molecule microarray, 635/667 nm fluorescence, primary screen (AID 1121); conditions: higher = more signal;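 further: score merges feature fluorescence read at 667 nm with its signal to noise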
[4] = molecular target: Carbonic anhydrase 2 (Homo sapiens) (UniProt P00918); assay: compounds binding carbonic anhydrase 2 – biochemical, small-molecule microarray, Alexa647-labelled CAII, profiling panel (AID 1122); conditions: CAII-A647 binding fluorescence, higher = more signal
[5] = COS7 lysate on small-molecule microarray, probe aHis, 635 nm (AID 1123); conditions: COS7 cell lysate, fluorescence, higher = more signal;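 further: z-score combines 667nm fluorescence intensity with signal-to-noise per printed compound spot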
[6] = probe aLAP1 signal on lysate-treated microarray – cell lysate, small-molecule microarray, COS7 lysate, primary screen (AID 1124); conditions: probe aLAP1, fluorescence, higher = more signal;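 further: lysate comes from COS7 cells expressing LAP1 and is applied at 0.3 µg/mL; score merges spot fluorescence near 667 nm with signal-to-noise over triplicate slides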
Sam68 (KHDRBS1) = assay: compounds binding KHDRBS1 protein – biochemical, small-molecule microarray, 635 nm fluorescence, primary screen (AID 1125); conditions: higher = more signal;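 further: score merges 667 nm channel intensity with signal to noise over triplicate slides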
[7] = test system: Chordin-like protein 2 (CHRDL2); assay: compounds binding chordin-like 2 – biochemical, small-molecule microarray, 635 nm fluorescence, primary screen (AID 1126); conditions: fluorescence 635 nm, higher = more signal;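 further: printed compound slides probed with Chrdl2 protein at 4 µg/mL for 1 h at 4 C; score merges 667 nm emission intensity with signal to noise over three replicate slides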
[8] = molecular target: Concanavalin-A (Canavalia ensiformis) (UniProt P02866); assay: compounds binding concanavalin A lectin – biochemical, small-molecule microarray, Alexa647 label, 635 nm, artefact control for SMM control protein annotation, primary screen (AID 1127); conditions: ConA-A647 binding fluorescence, higher = more signal;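 further: z combines 667 nm emission intensity with signal-to-noise across three replicate slides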
Concanavalin-A (Canavalia ensiformis), sequence (P02866 whole entry, looked up): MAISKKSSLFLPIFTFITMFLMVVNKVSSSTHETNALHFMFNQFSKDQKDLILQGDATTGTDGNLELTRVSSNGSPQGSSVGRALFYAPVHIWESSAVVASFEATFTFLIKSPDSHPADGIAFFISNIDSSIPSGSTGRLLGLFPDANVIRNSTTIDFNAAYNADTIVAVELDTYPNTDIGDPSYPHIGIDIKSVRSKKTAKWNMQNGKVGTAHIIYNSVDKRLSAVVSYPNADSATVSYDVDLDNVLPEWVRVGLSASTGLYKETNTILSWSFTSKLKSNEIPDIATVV

[9] = compounds binding Alexa647 anti-His antibody – biochemical, small-molecule microarray, 635 nm fluorescence, artefact control for SMM control protein annotation, primary screen (AID 1128); conditions: higher = more signal;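 further: score merges feature fluorescence with signal-to-noise for each printed compound spot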
[10] = test system: Human papillomavirus type 1a E7 protein (residues 1-88); assay: HPV1a E7 small-molecule binders, primary screen, biochemical, small-molecule microarray, residues 1-88, 635 nm (AID 1129); conditions: small-molecule microarray binding, fluorescence 635 nm; higher = more signal
[11] = molecular target: Focal adhesion kinase 1 (Homo sapiens) (UniProt Q05397); assay: PTK2 protein binding on printed compound slides – biochemical, small-molecule microarray, 635/667 nm fluorescence, BSA, DTT, primary screen (AID 1130); conditions: 635 nm fluorescence, higher = more signal;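 further: composite of spot emission at 667 nm and signal to noise over triplicate slides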
Focal adhesion kinase 1 (Homo sapiens), sequence (Q05397 whole entry, looked up): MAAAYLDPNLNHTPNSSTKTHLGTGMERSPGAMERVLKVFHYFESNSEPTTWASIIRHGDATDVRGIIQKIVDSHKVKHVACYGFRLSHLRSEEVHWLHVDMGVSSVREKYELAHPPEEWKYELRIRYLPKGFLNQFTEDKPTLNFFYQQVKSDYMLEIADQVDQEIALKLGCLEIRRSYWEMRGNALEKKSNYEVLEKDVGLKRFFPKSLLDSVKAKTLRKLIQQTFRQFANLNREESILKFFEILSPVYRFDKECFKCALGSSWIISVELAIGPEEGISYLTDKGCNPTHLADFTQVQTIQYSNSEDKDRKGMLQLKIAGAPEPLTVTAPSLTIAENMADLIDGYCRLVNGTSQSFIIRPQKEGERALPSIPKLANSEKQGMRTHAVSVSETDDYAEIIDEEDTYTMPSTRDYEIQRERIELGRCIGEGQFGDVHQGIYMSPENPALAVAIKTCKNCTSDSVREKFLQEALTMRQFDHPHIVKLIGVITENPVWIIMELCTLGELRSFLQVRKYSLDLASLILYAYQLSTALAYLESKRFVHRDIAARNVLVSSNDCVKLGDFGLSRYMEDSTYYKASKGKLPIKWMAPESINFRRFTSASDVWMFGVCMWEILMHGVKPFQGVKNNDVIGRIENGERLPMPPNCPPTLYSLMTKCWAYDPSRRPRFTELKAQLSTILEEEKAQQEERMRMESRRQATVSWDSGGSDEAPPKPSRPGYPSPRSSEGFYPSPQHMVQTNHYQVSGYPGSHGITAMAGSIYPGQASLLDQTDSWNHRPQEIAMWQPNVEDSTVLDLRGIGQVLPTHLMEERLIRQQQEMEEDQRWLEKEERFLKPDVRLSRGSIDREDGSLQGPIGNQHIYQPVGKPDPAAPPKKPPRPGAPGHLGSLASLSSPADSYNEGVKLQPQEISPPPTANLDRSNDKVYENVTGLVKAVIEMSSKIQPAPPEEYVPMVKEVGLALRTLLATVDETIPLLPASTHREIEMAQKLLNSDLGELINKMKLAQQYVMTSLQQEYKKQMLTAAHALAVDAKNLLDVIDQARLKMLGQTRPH

[12] = test system: Fibrinogen (Alexa647-labelled); assay: Alexa647-fibrinogen binding to printed small molecules – biochemical, small-molecule microarray, 635/667 nm fluorescence, artefact control for SMM control-protein annotation, profiling panel (AID 1131); conditions: fibrinogen-A647 binding fluorescence, higher = more signal;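 further: z-score merges 667 nm fluorescence with per-spot signal-to-noise over triplicate slides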
[13] = molecular target: Follistatin (Homo sapiens) (UniProt P19883); assay: FST protein binding to printed compounds – biochemical, small-molecule microarray, 635/667 nm fluorescence, primary screen (AID 1132); conditions: 635 nm fluorescence, higher = more signal
Follistatin (Homo sapiens), sequence (P19883 whole entry, looked up): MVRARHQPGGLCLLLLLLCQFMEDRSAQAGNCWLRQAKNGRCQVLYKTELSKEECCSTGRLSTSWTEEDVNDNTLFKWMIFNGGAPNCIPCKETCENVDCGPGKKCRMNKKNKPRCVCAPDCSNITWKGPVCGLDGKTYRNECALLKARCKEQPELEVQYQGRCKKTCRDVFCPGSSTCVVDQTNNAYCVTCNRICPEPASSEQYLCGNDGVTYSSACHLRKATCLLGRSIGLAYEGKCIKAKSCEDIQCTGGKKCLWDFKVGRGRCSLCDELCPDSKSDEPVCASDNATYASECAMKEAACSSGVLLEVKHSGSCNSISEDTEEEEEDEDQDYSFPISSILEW

[14] = molecular target: Fibroblast growth factor 2 (Homo sapiens) (UniProt P09038); assay: basic fibroblast growth factor binding to printed compounds – biochemical, small-molecule microarray, 635/667 nm fluorescence, primary screen (AID 1133); conditions: FGF2, fluorescence 635/667, higher = more signal
Fibroblast growth factor 2 (Homo sapiens), sequence (P09038 whole entry, looked up): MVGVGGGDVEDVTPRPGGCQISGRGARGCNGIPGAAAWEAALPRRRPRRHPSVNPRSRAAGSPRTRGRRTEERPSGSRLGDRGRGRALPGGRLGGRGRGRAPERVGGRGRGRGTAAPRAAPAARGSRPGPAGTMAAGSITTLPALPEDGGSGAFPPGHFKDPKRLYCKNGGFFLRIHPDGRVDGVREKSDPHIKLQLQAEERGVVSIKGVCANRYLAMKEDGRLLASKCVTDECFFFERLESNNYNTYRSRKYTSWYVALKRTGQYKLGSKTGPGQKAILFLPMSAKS

[15] = JC-1 mitochondrial potential readout, lung cancer cells – cell-based, A549, JC-1 fluorescence, basal, 24 h, 100 nL, profiling panel (AID 1138); conditions: higher = more signal;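 further: A549 lung adenocarcinoma cells under basal conditions with no added stimulus; test concentration not given here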
Lefty1 = Lefty1 protein binding to printed compounds – biochemical, small-molecule microarray, 635/667 nm fluorescence, primary screen (AID 1139); conditions: fluorescence 635/667, higher = more signal
[16] = test system: wheat germ agglutinin (Triticum aestivum), Alexa647-labelled; assay: Alexa647-WGA lectin binding to printed small molecules – biochemical, small-molecule microarray, 635/667 nm fluorescence, artefact control for SMM control-protein annotation, profiling panel (AID 1140); conditions: WGA-A647 binding, 635 nm fluorescence, higher = more signal;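 further: score merges 667 nm feature emission with signal to noise over triplicate slides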
[17] = molecular target: Luciferin 4-monooxygenase (Photinus pyralis) (UniProt P08659); assay: inhibition of purified Photinus pyralis luciferase – biochemical, luminescence, purified enzyme, 2006 set, primary screen (AID 1141); conditions: purified firefly luciferase, SteadyGlo luminescence, 30 min; higher = more signal, called active from +8 up or from −8 down;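 further: cell-free assay with purified firefly luciferase at 100 ng per well in PBS; test concentration not given here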
Luciferin 4-monooxygenase (Photinus pyralis), sequence (P08659 whole entry, looked up): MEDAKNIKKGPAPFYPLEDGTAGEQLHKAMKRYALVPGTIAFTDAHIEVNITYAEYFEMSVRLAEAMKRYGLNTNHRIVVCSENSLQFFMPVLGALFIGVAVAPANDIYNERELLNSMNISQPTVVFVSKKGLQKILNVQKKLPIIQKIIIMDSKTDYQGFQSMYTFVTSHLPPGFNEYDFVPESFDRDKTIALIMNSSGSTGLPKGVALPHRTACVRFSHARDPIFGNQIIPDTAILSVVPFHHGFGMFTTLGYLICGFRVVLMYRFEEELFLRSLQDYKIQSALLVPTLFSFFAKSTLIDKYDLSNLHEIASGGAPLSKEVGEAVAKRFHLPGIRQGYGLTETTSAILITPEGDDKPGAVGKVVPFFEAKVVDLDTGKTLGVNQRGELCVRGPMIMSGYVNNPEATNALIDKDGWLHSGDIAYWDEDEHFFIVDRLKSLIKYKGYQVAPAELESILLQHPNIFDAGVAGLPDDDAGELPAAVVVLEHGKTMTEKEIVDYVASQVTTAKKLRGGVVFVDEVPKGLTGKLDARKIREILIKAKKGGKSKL

SMILES | composite z-score (Albumin (Bos taurus)) | composite Z-score [1] | composite z-score [2] | composite z-score [3] | composite z-score [4] | composite z-score [5] | composite z-score [6] | composite z-score (Sam68 (KHDRBS1)) | composite z-score [7] | composite z-score [8] | composite z-score [9] | composite z-score [10] | composite z-score [11] | composite z-score [12] | composite z-score [13] | composite z-score [14] | z-score [15] | composite z-score (Lefty1) | composite z-score [16] | z-score [17]
CC/C=C/C(=O)N(C[C@@H]1CCCO1)[C@@H]1CC(C(=O)NCCO)=C[C@H](Oc2c(I)cc(CO)cc2OC)[C@H]1O | 0.74 | 0.465 (inactive) | 0.0208 | -0.103 | 0.721 | 1.42 | 0.739 | 0.787 | -0.355 | -0.629 | 0.224 | 0.164 | 0.303 | 0.217 | -0.227 | -0.273 | 1.91 | 0.0903 | 0.701 | -1.47 (inactive)
CC(C)[Si]1(C(C)C)OCc2cc(C3CC3)nc(-c3ccccc3)c21 | -0.613 | -0.536 (inactive) | -0.295 | -0.12 | 0.112 | -0.57 | -0.683 | -0.124 | -0.161 | -0.26 | -1.42 | -0.722 | -0.294 | -0.742 | 0.441 | -0.5 | 0.325 | -0.165 | -0.625 | -0.525 (inactive)
Cc1ccccc1C(O)C1C=CC2C(=O)N(c3ccccc3)C(=O)C2N1Nc1ccc(C#N)cc1 (stereo not given) | 1.04 | 1.4 (inactive) | 0.841 | 0.417 | 0.652 | 2.87 | 1.37 | 1.31 | 0.632 | 1.18 | 2.68 | 1.21 | 0.842 | 0.523 | 0.683 | 0.302 | -0.638 | 0.0979 | 1 | -1.33 (inactive)
C=C(/C(=C/C[C@@H](OC(=O)c1ccncc1)c1ccc(CO)o1)c1cnc2ccccc2c1)C(C)C | 0.485 | 0.0431 (inactive) | 0.0225 | -0.132 | 0.557 | 0.606 | 0.367 | 1.3 | 1.21 | 1.17 | 1.73 | 0.969 | 0.462 | 0.954 | 1.32 | 1.07 | 0.313 | 0.949 | 1.4 | -4.43 (inactive)
COc1cccc([C@@H]2[C@@H](C)CC[C@H]3C(=O)N4[C@H](c5cccc(OC)c5)[C@@H](C)CC[C@H]4C(=O)N23)c1 | 0.447 | -0.155 (inactive) | 0.0193 | -0.0262 | 0.35 | 0.69 | 1.06 | 0.656 | 0.811 | 0.0858 | 0.584 | 0.276 | -0.175 | 0.817 | 0.614 | 0.428 | 1.55 | 0.418 | 0.248 | -1.78 (inactive)
C=C(COC)C(=O)CC[C@H](OC(=O)c1ccccc1-c1ccccc1C(=O)O)c1cccc(OCCO)c1 | -0.611 | 0.61 (inactive) | 0.123 | -0.118 | 0.418 | 4.78 | 0.893 | 0.735 | 1.43 | 0.893 | 2.49 | 1.27 | 0.403 | -0.46 | 1.56 | 2.11 | -1.02 | 1.65 | -0.496 | -4.13 (inactive)
CCN1C(C)=C(C(=O)OC)[C@@H](c2ccccc2)N2C(=O)[C@](O)(C(=O)OC)[C@@H](c3ccccc3)C(C(=O)c3ccccc3)=C12 | 0.325 | 0.111 (inactive) | 0.541 | -0.112 | 0.401 | 0.915 | 0.629 | 0.723 | 0.309 | 0.352 | 0.0774 | 0.778 | 0.0079 | 0.983 | 0.411 | 0.411 | 1.58 | 0.717 | 0.593 | -1.2 (inactive)
COCCOC(=O)N1C(=O)[C@@]2(c3cc(C#CCCO)ccc31)[C@H](c1ccc(OCCO)cc1)N1[C@H](c3ccccc3)[C@H](c3ccccc3)OC(=O)[C@H]1[C@@H]2C(=O)NC[C@H](O)c1ccccc1 | -0.525 | 0.463 (inactive) | 0.272 | -0.146 | 0.484 | 1.78 | 0.54 | 1.29 | 0.716 | 1.05 | 1.23 | 1.21 | 0.76 | 0.883 | 1.39 | 1.36 | -1.15 | 1.24 | 0.728 | -0.216 (inactive)
COCCOC(=O)N1C(=O)[C@@]2(c3cc(C#CC4=CCCCC4)ccc31)[C@H](C(=O)NC[C@H](O)c1ccccc1)[C@H]1C(=O)O[C@H](c3ccccc3)[C@H](c3ccccc3)N1[C@@H]2c1ccc(OCCO)cc1 | 0.723 | -0.0384 (inactive) | 0.0739 | -0.0986 | 0.224 | 1.9 | -0.0647 | 1.3 | 0.629 | 1.12 | 0.577 | 1.2 | 0.221 | 0.955 | 1.35 | 1.22 | -1.73 | 1.08 | 0.971 | -0.526 (inactive)
COCCOC(=O)N1C(=O)[C@@]2(c3cc(C#CC4(O)CCCCCC4)ccc31)[C@H](C(=O)N1CCCCCCC1)[C@H]1C(=O)O[C@H](c3ccccc3)[C@H](c3ccccc3)N1[C@@H]2c1ccc(O)cc1 | -0.653 | 0.108 (inactive) | 0.885 | 0.337 | 0.485 | 2.62 | -0.139 | 1.3 | 0.519 | 1.08 | 1.25 | 1.22 | 0.646 | 0.72 | 1.48 | 0.536 | 0.208 | 1.08 | 1.38 | -1.27 (inactive)
CC1CC/C=C\[C@H]2OC34C=CCN(Cn5nnc6ccccc65)C(=O)[C@H]3N(C(C)CO)C(=O)[C@@H]4C2C(=O)O1 (stereo not given in full) | -0.178 | -0.105 (inactive) | -0.1 | -0.189 | 0.797 | -0.0502 | 0.0114 | -0.579 | -0.764 | -0.309 | 0.52 | -1.01 | -0.305 | -0.559 | -0.491 | -1.01 | 0.417 | -0.328 | -0.462 | -0.223 (inactive)
